The results in this text go back to PubChem BioAssay (NCATS).

Values joined by “and” are separate entries in the source; they are usually repeats but may differ in a detail not shown here. Equal values may be shown once. Results filed as inconclusive are left out. Entries that show only a call come without a potency. Active and inactive are the calls of the source. Unless noted, calls come from the whole dose curve. Numbered stars: 1 amine (or outer) side, 2 acyl side, 3 side chain; on linkers, the order of the positions; unused ones are H or OH. Bridge positions count the residues as written; N and C are the ends. Square brackets hold non-standard residues; d marks the D form. Peptide text beside a SMILES is read from it. I, II: the chains in the order shown. Actinocin(9to1) = Cc1c2oc3c(C)ccc(C(=O)[*:1])c3nc-2c(C(=O)[*:2])c(N)c1=O; NMeV = CN[C@H](C(=O)O)C(C)C; Sar = CNCC(=O)O

Test [1] is described as follows: Primary qHTS for Huh7 cytotoxicity: counterscreen for inhibitors of MERS-S pseudotyped particle cell entry (AID 1479147).
Test [2] in a line: Primary qHTS for Vero E6 cytotoxicity: counterscreen for inhibitors of SARS-S pseudo-typed particle cell entry (AID 1479150). Note: potency is the fitted concentration of half-maximal effect.
The nature of test [3]: Confirmatory qHTS for VERO E6 Cytotoxicity Assay: Counterscreen for SARS-CoV-2 CPE Assay (AID 1508605). Note: series mostly up to about 20 µM; nearly all actives have a fitted effect of over 60% in size.
Test [4] is described as follows: Primary qHTS for inhibitors of MERS-S pseudo-typed particle cell entry (AID 1479149). Note: nearly all actives have a fitted effect of over 60% in size. Note: potency is the fitted concentration of half-maximal effect.
Test [5] in a line: Primary qHTS for inhibitors of La Crosse Virus (LACV) - induced cell death in SH-SY5Y cells (AID 1508616; active = well fitted curve in the direction sought with a large enough effect; an effect the other way counts as inactive or inconclusive;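 note: top concentration of the series differs between compounds; higher means more rescue of cells from virus-induced death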). In outline:
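SH-SY5Y cells (6000/well) plated 24 h, then given compounds by pin transfer and LACV at 0.01 MOI for 6 days at 37C. Viability measured by ATPLite luminescence, normalized to infected DMSO and uninfected DMSO.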

The target in test [6] is Calcium and integrin-binding protein 1 (Homo sapiens) (UniProt Q99828). The experiment in a line: Primary qHTS for Identification of Calcium Integrin Binding Protein 1 (CIB1) Competitor (AID 1508620; active = well fitted curve in the direction sought with a large enough effect; an effect the other way counts as inactive or inconclusive;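 note: GST tagged CIB1 binding a fluorescein labelled alphaIIb integrin peptide tracer; top concentration of the series differs between compounds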). In outline:
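Fluorescence polarization competition: CIB1-GST (1 uM final) preincubated with compound 15 min at room temperature, then FITC-labeled alphaIIb peptide (100 nM final) added for another 15 min. Polarization read at Ex 480/Em 540.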

Test [7] is described as follows: Primary qHTS for small molecule stabilizers of the endoplasmic reticulum resident proteome: Secreted ER Calcium Modulated Protein (SERCaMP) assay (AID 1508630; active = well fitted curve in the direction sought with a large enough effect; an effect the other way counts as inactive or inconclusive). In outline:
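GLuc-SERCaMP-expressing SH-SY5Y cells, pretreated 16 h with compound, are challenged with thapsigargin to empty ER calcium stores; after 4 h, coelenterazine is added directly to the medium and luminescence is imaged.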

The nature of test [8]: A High-Content qHTS Against Drug Library for the Identification of Small Molecules that Inhibit DYT1 Early Onset Primary Dystonia-Associated Cell Pathology (AID 1645839). Note: series mostly up to about 46 µM. In outline:
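Readout: %pathology, the punctate EGFP-TorsinA distribution from imaging, as the primary channel and cell count as the toxicity counterscreen. HEK293 Flp-In cells expressing delE TorsinA were induced with tetracycline and treated with compound for 48 h.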

The target in test [9] is Cytochrome P450 2D6 (Homo sapiens) (UniProt P10635). Briefly: Cytochrome P450 family 2 subfamily D member 6 (CYP2D6) small molecule antagonists: luciferase biochemical (cell-free) qHTS assay (AID 1645840; active = well fitted curve in the direction sought with a large enough effect in the repeat runs; an effect the other way counts as inactive or inconclusive; note: nearly all actives have a fitted effect of over 55% in size; note: potency is the fitted concentration of half-maximal effect). In short, it runs like this:
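P450-Glo luminescent screen: recombinant CYP2D6 enzyme–proluciferin substrate mix preincubated with compound 10 min at room temperature, then NADPH regeneration added for 1 h at room temperature. Detection reagent added for 20 min; luciferin light read as relative luminescence units.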

Test [10] is described as follows: Confirmatory qHTS for activators (rescue) of SARS-CoV-2 Cytopathic Effect (CPE) (AID 1508606). Note: potency is the fitted concentration of half-maximal effect; nearly all actives have a fitted effect of over 70% in size.
In test [11] the target is Calcium and integrin-binding protein 1 (Homo sapiens) (UniProt Q99828). Briefly: Validation qHTS for Identification of Calcium Integrin Binding protein 1 (CIB1) Competitor (AID 1508618; active = well fitted curve in the direction sought with a large enough effect; an effect the other way counts as inactive or inconclusive). In short, it runs like this: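 CIB1-GST (1 uM final) in 5 mM HEPES pH 7.4, 125 mM NaCl, 5 mM CaCl2, 0.01% Tween20 was preincubated 15 min at room temperature with compound (up to 114 uM), then FITC-alphaIIb peptide (100 nM) added for 15 min; fluorescence polarization read.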
Calcium and integrin-binding protein 1 (Homo sapiens), sequence (Q99828 whole entry, looked up): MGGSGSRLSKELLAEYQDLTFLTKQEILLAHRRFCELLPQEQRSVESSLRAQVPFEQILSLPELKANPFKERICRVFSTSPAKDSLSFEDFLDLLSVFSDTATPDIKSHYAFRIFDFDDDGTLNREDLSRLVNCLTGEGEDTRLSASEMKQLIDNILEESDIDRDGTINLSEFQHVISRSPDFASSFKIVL

Cytochrome P450 2D6 (Homo sapiens), sequence (P10635 whole entry, looked up): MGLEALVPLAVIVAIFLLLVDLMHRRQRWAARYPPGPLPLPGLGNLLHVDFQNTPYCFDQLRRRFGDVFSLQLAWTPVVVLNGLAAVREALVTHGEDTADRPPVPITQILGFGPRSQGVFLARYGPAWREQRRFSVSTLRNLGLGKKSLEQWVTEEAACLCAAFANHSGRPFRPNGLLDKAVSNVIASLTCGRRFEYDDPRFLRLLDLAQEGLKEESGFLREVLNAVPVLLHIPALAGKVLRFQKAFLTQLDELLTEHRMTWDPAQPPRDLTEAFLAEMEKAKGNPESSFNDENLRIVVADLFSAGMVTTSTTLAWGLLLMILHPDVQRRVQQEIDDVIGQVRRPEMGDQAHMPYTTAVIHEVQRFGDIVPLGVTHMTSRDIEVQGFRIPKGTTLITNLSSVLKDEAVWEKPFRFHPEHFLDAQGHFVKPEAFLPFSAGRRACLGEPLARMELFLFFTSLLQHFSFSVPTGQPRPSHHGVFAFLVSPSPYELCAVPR

Turning to `C#Cc1cccc(Nc2ncnc3cc(OCCOC)c(OCCOC)cc23)c1`, the Potency entry in test [1] and in [2] was “inactive” in each case.
In the case of `CN(C)CCC=C1c2ccccc2CCc2ccccc21`, the Potency entry in [1], in test [2] and in test [3] was “inactive” in each case.
Turning to `C[C@H]1c2cccc(O)c2C(O)=C2C(=O)[C@]3(O)C(O)=C(C(N)=O)C(=O)[C@@H](N(C)C)[C@@H]3[C@@H](O)[C@@H]21`, the Potency entry in test [1] and in test [2] was “inactive” in each case.
On to `O=C1CCc2cc(OCCCCc3nnnn3C3CCCCC3)ccc2N1`, for which the Potency result in test [1] and in test [2] was “inactive” in each case.
For `COc1ccc(OC)c(C(O)CNC(=O)CN)c1` (stereo not given), the Potency result in test [1] and in test [2] was “inactive” in each case.
In the case of `CN1CCC(=C2c3ccccc3C=Cc3ccccc32)CC1`, the Potency result in test [1], in [2] and in test [3] was “inactive” each time.
In the case of `CN(C)CCC=C1c2ccccc2C=Cc2ccccc21`, the Potency result in test [1], in [2] and in test [3] was “inactive” in each case.
For the compound `CN1CCN(C(c2ccccc2)c2ccccc2)CC1`, the Potency entry in test [1] and in [2] was “inactive” each time.
For `OCCOCCN1CCN(C(c2ccccc2)c2ccc(Cl)cc2)CC1` (stereo not given), the Potency entry in [1] and in test [2] was “inactive” throughout.
As to `COC(=O)C1=C(C)NC(C)=C(C(=O)OCCN(C)Cc2ccccc2)C1c1cccc([N+](=O)[O-])c1` (stereo not given), the Potency entry in [1] and in test [2] was “inactive” in each case.
`Cc1nc2n(c(=O)c1CCN1CCC(c3noc4cc(F)ccc34)CC1)CCCC2`: the Potency result in [1] and in [2] was “inactive” in each case.
Consider `CO[C@@]12[C@H](COC(N)=O)C3=C(C(=O)C(C)=C(N)C3=O)N1C[C@@H]1N[C@@H]12`, for which the Potency result in test [1] and in test [2] was “inactive” in each case.
In the case of `Oc1cc(Cl)ccc1Oc1ccc(Cl)cc1Cl`, the Potency result in test [1], in test [4], in test [2], in [5], in [6] and in [8] was “inactive” in each case. The outcome in test [7] was inactive. Further, the Potency in test [9] was 8.64 µM (active) and 11 µM (active).
Turning to `CC[C@H](C)C(=O)O[C@H]1C[C@@H](C)C=C2C=C[C@H](C)[C@H](CC[C@@H]3C[C@@H](O)CC(=O)O3)[C@H]21`, in test [1], the Potency result is “inactive”. Besides, the Potency in [2] was 14.1 µM (active).
The matching figures for `C#C[C@]1(O)CC[C@H]2[C@@H]3CCC4=Cc5oncc5C[C@]4(C)[C@H]3CC[C@@]21C`: “inactive” and “inactive”.
The like results for `COc1cc2nc(N(C)CCCNC(=O)C3CCCO3)nc(N)c2cc1OC` (stereo not given) were, in that order, “inactive” and “inactive”.
With `COc1cc2nc(N3CCN(C(=O)C4COc5ccccc5O4)CC3)nc(N)c2cc1OC` (stereo not given), the Potency entry in test [1], in [2] and in test [3] was “inactive” throughout.
As for `CN1CCN(C2=Nc3ccccc3Oc3ccc(Cl)cc32)CC1`, the Potency result in test [1] and in test [2] was “inactive” in each case.
In the case of `O=C1Nc2ccc(Cl)cc2[C@@](C#CC2CC2)(C(F)(F)F)O1`, the Potency result in [1], in test [4], in test [2] and in [3] was “inactive” each time.
Turning to `CCN(CC)CCOC(=O)C1(C2CCCCC2)CCCCC1`, the Potency result in test [1] and in test [2] was “inactive” each time.
With `CC1=C2C[C@@H]3[C@@H](CC=C4C[C@@H](O)CC[C@@]43C)[C@@H]2CC[C@]12O[C@H]1C[C@H](C)CN[C@H]1[C@H]2C`, the Potency result in test [6] is “inactive”. Further, in [7], the result was inactive.
For the compound `CNC(=O)N1N=C(c2ccc(N)cc2)c2cc3c(cc2CC1C)OCO3` (stereo not given), in test [6], the Potency entry is “inactive”. The outcome in test [7] was inactive.
Turning to `CN1CCc2cccc3c2[C@H]1Cc1ccc(O)c(O)c1-3`, the Potency result in test [4] and in [2] was “inactive” in each case.
Regarding `O=C(O)C(=O)c1cn(Cc2ccccc2)c2ccc(-c3ccc(OC(F)(F)F)cc3)cc12`, the Potency result in [3] and in test [6] was “inactive” throughout. Besides, in test [7], the outcome was inactive.
With `Cc1cc(SCc2sc(-c3ccc(C(F)(F)F)c(F)c3)nc2C)ccc1OCC(=O)O`, the Potency result in [6] was “inactive”. Also, in test [7], the outcome was inactive.
On to `CNCCCC1c2ccccc2C=Cc2ccccc21`, for which the Potency result in [2] and in test [3] was “inactive” in each case.
With `O=c1oc2ccccc2c(O)c1C(CC(O)c1ccc(-c2ccc(Br)cc2)cc1)c1ccccc1` (stereo not given), the Potency entry in test [5] is “inactive”. Moreover, the result in test [7] was inactive.
Turning to `CN(C)CCCN1c2ccccc2Sc2ccc(Cl)cc21`, the Potency entry in test [1] and in [2] was “inactive” each time. Also, in test [10], the Potency was 11.2 µM (active).
As for `CCCNCC(O)COc1ccccc1C(=O)CCc1ccccc1` (stereo not given), the Potency entry in [2] and in test [3] was “inactive” in each case.
For the compound `CNC(=O)c1ccc(N2C(=S)N(c3ccc(C#N)c(C(F)(F)F)c3)C(=O)C23CCC3)cc1F`, the Potency result in test [6] and in test [9] was “inactive” in each case. Further, the result in [7] was inactive.
As to `CCN(CC)C(=S)SSC(=S)N(CC)CC`, the Potency entry in test [4] was “inactive”.
`NCCc1cc(O)c(O)cc1O`: the Potency result in test [5], in test [6] and in test [8] was “inactive” in each case. The result in [7] was inactive.
For the compound `O=C(CCCN1CCC(O)(c2ccc(Cl)cc2)CC1)c1ccc(F)cc1`, the Potency result in test [2] was “inactive”.
Take `Cc1c2oc3c(C)ccc(C(=O)N[C@@H]4C(=O)N[C@H](C(C)C)C(=O)N5CCC[C@H]5C(=O)N(C)CC(=O)N(C)[C@@H](C(C)C)C(=O)O[C@@H]4C)c3nc-2c(C(=O)N[C@@H]2C(=O)N[C@H](C(C)C)C(=O)N3CCC[C@H]3C(=O)N(C)CC(=O)N(C)[C@@H](C(C)C)C(=O)O[C@@H]2C)c(N)c1=O` (I: T[dV]P[Sar][NMeV] / II: T[dV]P[Sar][NMeV]; ester I:1-I:C, II:1-II:C; linker I:N-II:N via Actinocin(9to1)): the Potency result in test [2] was “inactive”.
As to `CNCCC(Oc1ccc(C(F)(F)F)cc1)c1ccccc1` (stereo not given), the Potency result in [2] and in [3] was “inactive” each time.
As to `Nc1nc(=S)c2[nH]cnc2[nH]1`, the Potency entry in [4] was “inactive”.
As for `CSc1ccc2c(c1)N(CCC1CCCCN1C)c1ccccc1S2` (stereo not given), in [2], the Potency result is “inactive”.
`CN(C)CCN(C)CCc1ccc(Cl)c(Cl)c1`: in [6], the Potency entry is “inactive”. Also, the outcome in test [7] was inactive.
With `CNCC[C@H](Oc1cccc2ccccc12)c1cccs1`, the Potency in test [4] was 25.1 µM (active); in [10], 10 µM (active). Besides, the Potency result in test [2] and in test [3] was “inactive” in each case.
Take `COC1(CS(=O)c2ccccc2)CCN(CCc2c[nH]c3ccc(F)cc23)CC1` (stereo not given): the Potency entry in [6] was “inactive”. Further, the outcome in test [7] was inactive.
For `NP(N)(=O)NC(=O)c1ccc(F)cc1`, the Potency entry in test [5], in test [6], in [8] and in test [9] was “inactive” each time. For the same compound, in [7], the result was inactive.
For `COC1=CC(=O)C[C@@H](C)[C@]12Oc1c(Cl)c(OC)cc(OC)c1C2=O`, the Potency result in test [4] and in [2] was “inactive” each time.
On to `CCc1nn(CCCN2CCN(c3cccc(Cl)c3)CC2)c(=O)n1CCOc1ccccc1`, for which the Potency result in [2] was “inactive”.
With `CC(O)(CS(=O)(=O)c1ccc(F)cc1)C(=O)Nc1ccc(C#N)c(C(F)(F)F)c1` (stereo not given), the Potency result in [5], in test [11] and in test [6] was “inactive” in each case. In test [7], the result was inactive.
Consider `C[C@@H]1[C@@H](CC(C[C@H]2O[C@@H]3O[C@]4(C)CC[C@@H]5[C@H](C)CC[C@@H]([C@H]2C)[C@@]35OO4)C[S+](=O)([O-])c2ccc(COC(=O)N(C)C)cc2)O[C@@H]2O[C@]3(C)CC[C@H]4[C@H](C)CC[C@@H]1[C@@]24OO3` (stereo not given in full), for which, in [6], the Potency result was “inactive”. Further, the result in [7] was inactive.
For the compound `C[C@@H]1[C@@H](C(=O)C[C@H]2O[C@@H]3O[C@]4(C)CC[C@@H]5[C@H](C)CC[C@@H]([C@H]2C)[C@@]35OO4)O[C@@H]2O[C@]3(C)CC[C@H]4[C@H](C)CC[C@@H]1[C@@]24OO3`, the Potency entry in test [6] is “inactive”. Moreover, the outcome in [7] was inactive.
